Consider 16 molecules from PubChem BioAssay (EPA / NIEHS).

Results filed as inconclusive are left out. The source made the active and inactive calls. How the source made its calls: active means hit-call score of the fitted dose curve at least 0.9, where 1 is the maximum; inconclusive means response in the unintended direction; inactive means score below 0.9.

In this assay the target is Nucleoli Translocation, AR (gene 367) (UniProt P10275). In words: UPITT_HCI_U2OS_AR_TIF2_Nucleoli_Antagonist: University of Pittsburgh U2OS Androgen Receptor-Transcriptional Intermediary Factor 2 (AR-TIF2) Antagonism High Content Imaging Assay for Nucleoli Translocation (AID 2283997). An excerpt: UPITT_AR_TIF2_PPIB is a cell-based, high-content imaging assay that uses U2OS, a human osteosarcoma cell line, expressing a human androgen receptor fused to red fluorescent protein and the coactivator TIF2 fused to green fluorescent protein. UPITT_HCI_U2OS_AR_TIF2_Nucleoli_Antagonist is one of four assay components measured from the UPITT_AR_TIF2_PPIB assay. It is designed to make measurements of red fluorescence localized in the nucleolar region of the cell nucleus as detected with high-content fluorescent imaging.Data from the assay component UPITT_HCI_U2OS_AR_TIF2_Nucleoli_Antagonist was analyzed into 1 assay endpoint. This assay endpoint, UPITT_HCI_U2OS_AR_TIF2_Nucleoli_Antagonist, was analyzed in the positive analysis fitting direction relative to DHT as the baseline of activity. Using a type of binding reporter, measures of receptor for loss-of-signal activity can be used to understand the binding at the pathway-level as it relates to the gene AR.
Nucleoli Translocation, AR (gene 367), sequence (P10275 whole entry, looked up, the tested form may be a part): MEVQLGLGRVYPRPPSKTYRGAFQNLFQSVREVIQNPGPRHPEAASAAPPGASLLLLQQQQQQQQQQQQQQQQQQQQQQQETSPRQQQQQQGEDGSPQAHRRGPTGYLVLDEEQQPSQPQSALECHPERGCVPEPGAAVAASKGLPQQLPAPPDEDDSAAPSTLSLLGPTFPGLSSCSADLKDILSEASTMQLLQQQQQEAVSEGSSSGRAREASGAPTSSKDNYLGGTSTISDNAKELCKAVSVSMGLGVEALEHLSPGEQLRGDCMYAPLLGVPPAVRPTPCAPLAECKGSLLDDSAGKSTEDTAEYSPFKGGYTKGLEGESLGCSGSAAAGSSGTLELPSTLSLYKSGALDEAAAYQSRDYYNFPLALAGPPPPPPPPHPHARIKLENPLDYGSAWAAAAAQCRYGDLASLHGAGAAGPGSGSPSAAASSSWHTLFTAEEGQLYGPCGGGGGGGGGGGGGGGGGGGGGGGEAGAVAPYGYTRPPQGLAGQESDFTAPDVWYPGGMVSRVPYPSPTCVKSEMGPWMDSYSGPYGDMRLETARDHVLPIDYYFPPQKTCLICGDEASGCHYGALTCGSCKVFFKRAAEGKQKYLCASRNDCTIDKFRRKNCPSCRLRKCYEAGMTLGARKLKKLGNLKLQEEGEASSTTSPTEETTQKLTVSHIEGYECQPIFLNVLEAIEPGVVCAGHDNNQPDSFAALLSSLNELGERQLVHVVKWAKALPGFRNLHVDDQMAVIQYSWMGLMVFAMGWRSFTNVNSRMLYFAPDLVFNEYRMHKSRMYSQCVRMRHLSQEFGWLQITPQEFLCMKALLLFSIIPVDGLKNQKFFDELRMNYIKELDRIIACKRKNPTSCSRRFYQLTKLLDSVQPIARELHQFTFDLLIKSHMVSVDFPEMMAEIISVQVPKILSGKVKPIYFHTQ
Daughter plates containing 2 uL of 10 mM compounds in DMSO were prepared and replicated from the 384-well Library of Pharmacologically Active Compounds (LOPAC) master plates using the Bravo outfitted with a 384-well transfer head. Aluminum adhesive plate seals were applied with an Abgene Seal-IT 100 (Rochester, NY) plate sealer, and the plates were stored at -20 C in a Matrical MatriMinistore (Spokane, WA) automated compound storage and retrieval system. For screening, LOPAC daughter plates were withdrawn from -20C storage, thawed to ambient temperature, centrifuged 1-2 min at 50 g, and the plate seals were removed before the transfer of 98 uL of serum-free tissue culture medium (SFM) into wells using the BioTek Microflo liquid handler (BioTek, Winooski, VT) to generate a 200 uM intermediate stock concentration of library compounds (2.0% DMSO). The diluted compounds were mixed by repeated aspiration and dispensation using a 384-well P30 dispensing head on the Evolution P3 (EP3) liquid handling platform (PerkinElmer, Waltham, MA) and then 5 uL of diluted compounds was transferred to the wells of assay plates. In the LOPAC screen, compounds were individually tested at a final concentration of 20 uM (0.2% DMSO). After the diluted compounds had been transferred from the daughter plates to the primary HCS assay plates, aluminum adhesive plate seals were applied and the diluted daughter plates were stored frozen at -20C. To confirm active compounds identified in the primary screen, we withdrew the LOPAC daughter plates containing the 200 uM intermediate concentration of library compounds (2.0% DMSO) from -20C storage, thawed them to ambient temperature, centrifuged them for 1-2 min at 50 g, and removed the plate seals. A work list was generated to direct the Multiprobe Janus liquid handling platform (PerkinElmer) to cherry pick 75 uL from the wells of the diluted daughter plates that were flagged active in the primary screen and to reformat these into a 384-well plate hit confirmation daughter plate. Five microliters of primary HCS active compounds was then transferred into triplicate wells of assay plates using a 384-well P30 dispensing head on the Evolution P3 (EP3) liquid handling platform (PerkinElmer). […] Daughter plates containing 2 uL of the serially diluted compounds in DMSO were prepared and replicated from the 384-well serial dilution master plates using the Bravo outfitted with a 384-well transfer head. Aluminum adhesive plate seals were applied and plates were stored at -20C. […] The ImageXpress Ultra (IXU) platform (Molecular Devices LLC, Sunnyvale, CA) and The ImageXpress Micro (IXM) platform were used for imaging.
Take `Oc1cc2ccccc2c2ccccc12`: the AC50 (commonly the midpoint of the concentration-response curve, whichever way the signal moves) is 3.25 µM (active).
With `COc1cc(CCC(=O)CC(=O)CCc2ccc(O)c(OC)c2)ccc1O`, the AC50 was 26.6 µM (active).
For `O=c1c(-c2ccc(O)cc2)coc2cc(O)ccc12`, the result was inactive.
Turning to `O=C(/C=C/c1ccc(O)cc1)CC(=O)/C=C/c1ccc(O)cc1`, the AC50 was 16.3 µM (active).
As to `N#C[C@@H]1CC(F)(F)CN1C(=O)CNC1CC2CCC(C1)N2c1ncccn1` (stereo partly specified), the molecule was classed as inactive.
As for `CCCOc1sc(C(=O)N2CCC(c3cc(CN)ccc3F)CC2)c(C)c1Br`, the outcome was inactive.
In the case of `c1ccc2c(c1)ccc1ccccc12`, the AC50 is 33.7 µM (active).
Consider `CCCCCCCCCCCCc1ccccc1S(=O)(=O)O`, for which the AC50 was 83 µM (active).
Same read-out and setting: the result for `Cc1oc(-c2ccccc2)nc1CCOc1ccc(C[C@H](Nc2ccccc2C(=O)c2ccccc2)C(=O)O)cc1` reads 67.6 µM (active).
Consider `CC(=O)CC(C)(C)O`, for which the molecule was called inactive.
Turning to `Cc1cc(CCN2CCN(c3nsc4ccccc34)CC2)cc2c1NC(=O)CC2(C)C`, the AC50 is 50 µM (active).
In the case of `CCC(=C(c1ccc(O)cc1)c1ccc(OCCN(C)C)cc1)c1ccccc1`, the outcome was inactive.
As to `Nc1cccc2c(N)cccc12`, the AC50 was 33.3 µM (active).
As to `NC(=O)N1C(=O)C(C(=O)c2cc(Cl)cs2)c2cc(F)c(Cl)cc21` (stereo unspecified), the molecule was classed as inactive.
Take `CCCCC[C@H](O)CC(=O)CCc1ccc(O)c(OC)c1`: the outcome was inactive.
As for `CC[C@H](c1ccc(O)cc1)[C@@H](CC)c1ccc(O)cc1`, the AC50 was 50 µM (active).
